Values joined by “and” are separate entries in the source; they are usually repeats but may differ in a detail not shown here. Equal values may be shown once. Active and inactive are the calls of the source.
How the values were obtained:
[1] = target: Albumin (Bos taurus) (UniProt P02769); assay: compounds binding labelled BSA control protein – biochemical, small-molecule microarray, Alexa647 label, 635/667 nm fluorescence, artefact control for SMM control protein annotation, profiling panel (AID 1118); details: BSA-A647 binding, fluorescence 635 nm, higher = more signal;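 further: score merges 667 nm emission intensity and signal-to-noise per printed compound spot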
Chain of Albumin (Bos taurus) (P02769 whole entry, looked up): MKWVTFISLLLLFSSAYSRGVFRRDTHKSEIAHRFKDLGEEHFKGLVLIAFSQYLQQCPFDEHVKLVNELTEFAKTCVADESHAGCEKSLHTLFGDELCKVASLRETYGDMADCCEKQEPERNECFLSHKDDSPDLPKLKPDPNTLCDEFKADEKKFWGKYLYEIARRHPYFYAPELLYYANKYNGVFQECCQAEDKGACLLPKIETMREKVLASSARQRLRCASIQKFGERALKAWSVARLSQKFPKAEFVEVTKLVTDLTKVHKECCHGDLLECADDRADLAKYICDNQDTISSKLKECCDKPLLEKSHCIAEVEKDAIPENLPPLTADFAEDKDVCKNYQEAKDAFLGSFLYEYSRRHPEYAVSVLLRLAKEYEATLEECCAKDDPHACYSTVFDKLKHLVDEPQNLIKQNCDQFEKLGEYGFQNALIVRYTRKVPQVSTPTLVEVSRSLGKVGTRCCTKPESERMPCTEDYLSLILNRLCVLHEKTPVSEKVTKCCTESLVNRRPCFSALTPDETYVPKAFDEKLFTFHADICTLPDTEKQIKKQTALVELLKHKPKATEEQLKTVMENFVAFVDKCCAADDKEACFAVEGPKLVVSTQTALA

[2] = probe aXIP binding to arrayed compounds – biochemical, NeuroSMM set, 635/667 nm fluorescence, primary screen (AID 1119); details: small-molecule microarray, higher = more signal, called active from +8 up or from −8 down;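 further: probe is the protein aXip251-270 applied at 1 µg/mL to compound-printed slides; binding of probe to printed compounds measured as 667 nm fluorescence plus signal to noise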
[3] = probe aNOTCH3 binding on compound microarray – biochemical, small-molecule microarray, 635/667 nm fluorescence, primary screen (AID 1120); details: higher = more signal;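 further: probe is a biotin-tagged antibody raised against NOTCH3 rather than NOTCH3 protein; score merges spot fluorescence near 667 nm with spot signal to noise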
[4] = probe aNOTCH2 binding on compound microarray – biochemical, small-molecule microarray, 635/667 nm fluorescence, primary screen (AID 1121); details: higher = more signal;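 further: score merges feature fluorescence read at 667 nm with its signal to noise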
[5] = target: Carbonic anhydrase 2 (Homo sapiens) (UniProt P00918); assay: compounds binding carbonic anhydrase 2 – biochemical, small-molecule microarray, Alexa647-labelled CAII, profiling panel (AID 1122); details: CAII-A647 binding fluorescence, higher = more signal
[6] = COS7 lysate on small-molecule microarray, probe aHis, 635 nm (AID 1123); details: COS7 cell lysate, fluorescence, higher = more signal;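 further: z-score combines 667nm fluorescence intensity with signal-to-noise per printed compound spot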
[7] = probe aLAP1 signal on lysate-treated microarray – cell lysate, small-molecule microarray, COS7 lysate, primary screen (AID 1124); details: probe aLAP1, fluorescence, higher = more signal;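 further: lysate comes from COS7 cells expressing LAP1 and is applied at 0.3 µg/mL; score merges spot fluorescence near 667 nm with signal-to-noise over triplicate slides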
[8] = system: Sam68 (KHDRBS1); assay: compounds binding KHDRBS1 protein – biochemical, small-molecule microarray, 635 nm fluorescence, primary screen (AID 1125); details: higher = more signal;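 further: score merges 667 nm channel intensity with signal to noise over triplicate slides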
[9] = system: Chordin-like protein 2 (CHRDL2); assay: compounds binding chordin-like 2 – biochemical, small-molecule microarray, 635 nm fluorescence, primary screen (AID 1126); details: fluorescence 635 nm, higher = more signal;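 further: printed compound slides probed with Chrdl2 protein at 4 µg/mL for 1 h at 4 C; score merges 667 nm emission intensity with signal to noise over three replicate slides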
[10] = target: Concanavalin-A (Canavalia ensiformis) (UniProt P02866); assay: compounds binding concanavalin A lectin – biochemical, small-molecule microarray, Alexa647 label, 635 nm, artefact control for SMM control protein annotation, primary screen (AID 1127); details: ConA-A647 binding fluorescence, higher = more signal;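 further: z combines 667 nm emission intensity with signal-to-noise across three replicate slides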
Chain of Concanavalin-A (Canavalia ensiformis) (P02866 whole entry, looked up): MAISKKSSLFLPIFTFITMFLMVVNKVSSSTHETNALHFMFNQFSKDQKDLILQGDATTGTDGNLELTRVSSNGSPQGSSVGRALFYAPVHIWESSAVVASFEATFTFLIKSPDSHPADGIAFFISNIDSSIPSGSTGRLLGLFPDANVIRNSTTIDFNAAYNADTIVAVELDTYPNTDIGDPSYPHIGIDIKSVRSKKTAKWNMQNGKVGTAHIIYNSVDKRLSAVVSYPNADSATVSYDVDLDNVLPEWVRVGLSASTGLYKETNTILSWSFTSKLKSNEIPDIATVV

[11] = compounds binding Alexa647 anti-His antibody – biochemical, small-molecule microarray, 635 nm fluorescence, artefact control for SMM control protein annotation, primary screen (AID 1128); details: higher = more signal;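 further: score merges feature fluorescence with signal-to-noise for each printed compound spot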
[12] = system: Human papillomavirus type 1a E7 protein (residues 1-88); assay: HPV1a E7 small-molecule binders, primary screen, biochemical, small-molecule microarray, residues 1-88, 635 nm (AID 1129); details: small-molecule microarray binding, fluorescence 635 nm; higher = more signal
[13] = target: Focal adhesion kinase 1 (Homo sapiens) (UniProt Q05397); assay: PTK2 protein binding on printed compound slides – biochemical, small-molecule microarray, 635/667 nm fluorescence, BSA, DTT, primary screen (AID 1130); details: 635 nm fluorescence, higher = more signal;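 further: composite of spot emission at 667 nm and signal to noise over triplicate slides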
Chain of Focal adhesion kinase 1 (Homo sapiens) (Q05397 whole entry, looked up): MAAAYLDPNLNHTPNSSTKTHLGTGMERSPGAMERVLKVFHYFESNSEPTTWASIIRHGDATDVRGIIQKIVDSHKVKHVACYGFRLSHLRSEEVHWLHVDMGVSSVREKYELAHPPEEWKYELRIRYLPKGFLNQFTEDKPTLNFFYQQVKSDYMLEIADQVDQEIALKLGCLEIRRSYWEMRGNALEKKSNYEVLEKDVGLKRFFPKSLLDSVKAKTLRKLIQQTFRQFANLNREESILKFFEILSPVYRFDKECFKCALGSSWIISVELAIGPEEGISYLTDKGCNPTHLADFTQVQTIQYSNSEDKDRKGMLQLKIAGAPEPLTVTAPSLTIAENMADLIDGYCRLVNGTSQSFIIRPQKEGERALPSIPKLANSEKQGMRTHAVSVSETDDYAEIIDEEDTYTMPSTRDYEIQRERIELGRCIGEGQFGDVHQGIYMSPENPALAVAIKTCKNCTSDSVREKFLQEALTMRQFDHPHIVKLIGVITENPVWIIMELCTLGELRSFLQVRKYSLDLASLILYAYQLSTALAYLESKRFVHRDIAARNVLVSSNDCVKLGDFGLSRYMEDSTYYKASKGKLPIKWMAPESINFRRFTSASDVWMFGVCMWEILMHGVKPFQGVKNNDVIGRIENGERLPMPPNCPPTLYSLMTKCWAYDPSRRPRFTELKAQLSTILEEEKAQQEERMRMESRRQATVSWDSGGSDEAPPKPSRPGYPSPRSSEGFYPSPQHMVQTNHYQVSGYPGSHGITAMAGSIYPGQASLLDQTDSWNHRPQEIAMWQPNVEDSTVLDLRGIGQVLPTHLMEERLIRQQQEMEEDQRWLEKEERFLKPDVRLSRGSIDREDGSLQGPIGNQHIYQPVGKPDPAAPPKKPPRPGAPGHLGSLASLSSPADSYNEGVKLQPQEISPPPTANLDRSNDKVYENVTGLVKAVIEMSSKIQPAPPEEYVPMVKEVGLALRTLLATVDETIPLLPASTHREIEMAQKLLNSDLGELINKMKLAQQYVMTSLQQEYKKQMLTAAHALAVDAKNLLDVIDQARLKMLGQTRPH

[14] = system: Fibrinogen (Alexa647-labelled); assay: Alexa647-fibrinogen binding to printed small molecules – biochemical, small-molecule microarray, 635/667 nm fluorescence, artefact control for SMM control-protein annotation, profiling panel (AID 1131); details: fibrinogen-A647 binding fluorescence, higher = more signal;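 further: z-score merges 667 nm fluorescence with per-spot signal-to-noise over triplicate slides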
[15] = target: Follistatin (Homo sapiens) (UniProt P19883); assay: FST protein binding to printed compounds – biochemical, small-molecule microarray, 635/667 nm fluorescence, primary screen (AID 1132); details: 635 nm fluorescence, higher = more signal
Chain of Follistatin (Homo sapiens) (P19883 whole entry, looked up): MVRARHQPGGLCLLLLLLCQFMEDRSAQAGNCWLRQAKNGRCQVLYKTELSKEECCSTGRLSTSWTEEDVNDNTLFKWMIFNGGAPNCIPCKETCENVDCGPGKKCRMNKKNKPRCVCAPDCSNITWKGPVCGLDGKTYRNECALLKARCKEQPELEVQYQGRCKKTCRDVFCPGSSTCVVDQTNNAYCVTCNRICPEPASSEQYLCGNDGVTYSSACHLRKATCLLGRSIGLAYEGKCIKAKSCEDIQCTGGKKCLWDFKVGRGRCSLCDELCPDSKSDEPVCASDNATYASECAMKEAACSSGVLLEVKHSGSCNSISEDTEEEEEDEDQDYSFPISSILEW

[16] = target: Fibroblast growth factor 2 (Homo sapiens) (UniProt P09038); assay: basic fibroblast growth factor binding to printed compounds – biochemical, small-molecule microarray, 635/667 nm fluorescence, primary screen (AID 1133); details: FGF2, fluorescence 635/667, higher = more signal
Chain of Fibroblast growth factor 2 (Homo sapiens) (P09038 whole entry, looked up): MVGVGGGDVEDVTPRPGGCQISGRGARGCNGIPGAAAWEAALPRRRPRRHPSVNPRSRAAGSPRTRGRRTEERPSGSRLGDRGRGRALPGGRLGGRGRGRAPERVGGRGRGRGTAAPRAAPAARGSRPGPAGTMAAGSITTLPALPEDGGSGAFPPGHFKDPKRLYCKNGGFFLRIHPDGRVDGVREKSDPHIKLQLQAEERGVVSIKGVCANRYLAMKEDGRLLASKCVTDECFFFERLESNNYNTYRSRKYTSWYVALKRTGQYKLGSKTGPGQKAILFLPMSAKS

[17] = JC-1 mitochondrial potential readout, lung cancer cells – cell-based, A549, JC-1 fluorescence, basal, 24 h, 100 nL, profiling panel (AID 1138); details: higher = more signal;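 further: A549 lung adenocarcinoma cells under basal conditions with no added stimulus; test concentration not given here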
[18] = system: Lefty1; assay: Lefty1 protein binding to printed compounds – biochemical, small-molecule microarray, 635/667 nm fluorescence, primary screen (AID 1139); details: fluorescence 635/667, higher = more signal
[19] = system: wheat germ agglutinin (Triticum aestivum), Alexa647-labelled; assay: Alexa647-WGA lectin binding to printed small molecules – biochemical, small-molecule microarray, 635/667 nm fluorescence, artefact control for SMM control-protein annotation, profiling panel (AID 1140); details: WGA-A647 binding, 635 nm fluorescence, higher = more signal;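 further: score merges 667 nm feature emission with signal to noise over triplicate slides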
[20] = target: Luciferin 4-monooxygenase (Photinus pyralis) (UniProt P08659); assay: inhibition of purified Photinus pyralis luciferase – biochemical, luminescence, purified enzyme, 2006 set, primary screen (AID 1141); details: purified firefly luciferase, SteadyGlo luminescence, 30 min; higher = more signal, called active from +8 up or from −8 down;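 further: cell-free assay with purified firefly luciferase at 100 ng per well in PBS; test concentration not given here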
Chain of Luciferin 4-monooxygenase (Photinus pyralis) (P08659 whole entry, looked up): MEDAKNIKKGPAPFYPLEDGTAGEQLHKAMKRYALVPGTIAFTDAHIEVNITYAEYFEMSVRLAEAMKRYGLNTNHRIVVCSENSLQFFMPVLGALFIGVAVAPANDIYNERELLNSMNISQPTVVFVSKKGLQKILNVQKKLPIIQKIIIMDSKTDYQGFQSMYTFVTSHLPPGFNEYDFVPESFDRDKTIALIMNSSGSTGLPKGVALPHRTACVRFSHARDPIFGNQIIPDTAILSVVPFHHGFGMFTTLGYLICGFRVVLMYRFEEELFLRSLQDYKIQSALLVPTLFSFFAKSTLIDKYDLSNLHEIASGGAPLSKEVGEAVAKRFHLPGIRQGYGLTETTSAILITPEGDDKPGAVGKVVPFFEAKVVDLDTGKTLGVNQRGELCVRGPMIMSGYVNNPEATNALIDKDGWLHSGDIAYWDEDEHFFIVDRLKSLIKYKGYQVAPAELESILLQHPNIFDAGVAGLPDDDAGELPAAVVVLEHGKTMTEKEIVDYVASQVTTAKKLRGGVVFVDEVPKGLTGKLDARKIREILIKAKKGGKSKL

Compound | composite z-score [1] | composite Z-score [2] | composite z-score [3] | composite z-score [4] | composite z-score [5] | composite z-score [6] | composite z-score [7] | composite z-score [8] | composite z-score [9] | composite z-score [10] | composite z-score [11] | composite z-score [12] | composite z-score [13] | composite z-score [14] | composite z-score [15] | composite z-score [16] | z-score [17] | composite z-score [18] | composite z-score [19] | z-score [20]
COCn1c2ccccc2c2nnc(C(C)=O)nc21 | -0.565 and -0.0926 | -0.158 (inactive) and -0.123 (inactive) | -0.0647 and 0.106 | -0.131 and -0.126 | 0.158 and -0.258 | -0.0769 and 0.263 | 0.325 and 0.155 | 0.132 and 0.584 | 0.488 and 0.54 | 0.133 and -0.0846 | 0.185 and -0.0618 | -0.582 and -0.0453 | 0.0699 and -0.0566 | -0.0349 and 0.202 | 0.295 and 0.221 | 0.537 and 0.273 | -1.22 and -1.45 | 0.419 and 0.53 | -0.114 and -0.144 | 0.891 (inactive) and 0.305 (inactive)
COC(=O)C1=C(C)N(Cc2ccccc2)C2=C3C(=O)CCC[C@@H]3[C@@](O)(C(=O)OC)C(=O)N2[C@@H]1c1ccccc1 | 0.0476 and 0.354 | -0.0521 (inactive) and -0.191 (inactive) | -0.0077 and 0.178 | -0.125 and -0.114 | 0.362 and 0.0465 | 0.0949 and 0.111 | -0.0012 and 0.0654 | 0.368 and -0.0561 | 0.674 and 0.24 | 0.596 and -0.917 | 0.043 and -0.496 | 0.501 and 0.0093 | -0.12 and 0.177 | 0.335 and -1.14 | 0.584 and 0.158 | 0.997 and 0.581 | 1.22 and 0.728 | 0.573 and 0.217 | 0.121 and -1.1 | -1.29 (inactive) and -1.47 (inactive)
C#CCN1C(/C=C/c2ccccc2)C(=O)OC[C@H]1c1ccccc1 (stereo not given in full) | -0.147 and 0.723 | -0.0965 (inactive) and 0.733 (inactive) | -0.0766 and 0.228 | -0.181 and -0.101 | -0.114 and 0.493 | 0.096 and 0.45 | -0.317 and 0.0886 | 0.224 and 0.889 | 0.852 and -0.0756 | -0.243 and 0.199 | 0.195 and 0.338 | 0.455 and 0.0982 | 0.0124 and 0.142 | -0.106 and 0.137 | 1.28 and 0.768 | 0.441 and 1.07 | -0.411 and -1 | 0.622 and 0.295 | -0.19 and 0.017 | -0.415 (inactive) and 0.754 (inactive)
C=CC[C@@H](O)c1ccc(O)c(F)c1 | 0.27 and 0.242 | 0.276 (inactive) and 0.895 (inactive) | -0.478 and -0.553 | -0.214 and -0.196 | 0.818 and 0.758 | -0.301 and -0.323 | -0.0711 and -0.495 | -0.601 and -0.896 | -1.22 and -1.15 | -1.51 and -1.15 | -1.52 and -0.7 | -0.762 and -1.07 | -0.0427 and -0.9 | -0.755 and -1.22 | -1.12 and -0.0709 | -1.42 and -0.594 | -0.933 and 1.15 | -1.9 and -0.344 | 0.106 and -1.3 | -0.0615 (inactive) and -1.14 (inactive)
C[C@@H]1CN2[C@@H](CC[C@@H](C)[C@@H]2c2ccc(Br)cc2)C(=O)O1 | -0.66 and 0.877 | -0.139 (inactive) and 0.204 (inactive) | 0.0357 and -0.0363 | -0.0515 and -0.221 | -0.366 and -0.303 | -0.513 and 0.437 | 0.39 and 0.146 | -1.57 and 0.0639 | 0.261 and 0.559 | -0.0782 and -0.252 | 0.513 and -0.557 | -1.13 and 0.142 | -0.0732 and 0.591 | -0.459 and -0.964 | -0.138 and 0.0634 | 0.0798 and 0.44 | 1.14 and 1.07 | -0.0013 and 0.133 | -0.556 and 0.125 | -0.678 (inactive) and -1.36 (inactive)

Source: PubChem BioAssay
